Data as given in PubChem BioAssay AID463173 (ICCB-Longwood Screening Facility, Harvard Medical School, 2010).
The campaign covered roughly 52,000 compounds. About 1,700 (3.3%) were called active. No stated cut-off is given here; in the data, active means survival mostly below about 52% (no sharp cut-off); inactive means mostly above about 56%. The list comes from a sample in which actives are over-represented; it also holds similar structures and randomly drawn compounds.

These compounds were tested on Wild type (assay: S. aureus survival, RN4220 and DeltatarO strains – OD600, teichoic acid synthesis inhibitors, primary screen (AID 463173)). Conditions: S. aureus RN4220 wild type/DeltatarO growth, OD600, 18 h, active compounds read low, screened at 18.75 µg/mL (by protocol).

| SMILES | survival |
| --- | --- |
| COc1ccc(-n2ccnc(NCc3cccs3)c2=O)cc1 | -3% (active) |
| CC1CCCCN1CC(=O)N1CCCc2c1c(=O)oc1ccc(OCc3ccccc3)cc21 (centres undefined) | 43% (inactive) |
| COc1cccc(CNC(=O)c2cc(C)nc3c2c(C)nn3-c2cccc(F)c2)c1 | 131% (inactive) |
| Cc1ccc(C)c2sc(N3CCN(C(=O)c4ccco4)CC3)nc12 | 159% (inactive) |
| CSc1ncc(C(=O)NCc2cccc(F)c2)c(-c2ccccc2)n1 | 82% (inactive) |
| CCC(Cc1ccccc1)NC(=O)c1csc2c1CCCCC2 (centres undefined) | 120% (inactive) |
| CCOC(=O)c1cnc2cc(F)c(F)cc2c1Nc1ccccc1O | 169% (inactive) |
| CCOc1ccc(-n2c(=O)c3c(C)c(C(=O)N(C)C)sc3n(Cc3cc(C)ccc3C)c2=O)cc1 | -3% (active) |
| Cc1ccc(C(=O)NCCc2csc(-c3cccc(F)c3)n2)cc1C | 78% (inactive) |
| Cc1ccc(C(=O)COC(=O)c2cc(-c3ccc(Cl)cc3)nc3ccccc23)cc1 | 117% (inactive) |
| COc1cc(C2c3c(oc4ccc(C)cc4c3=O)C(=O)N2Cc2ccc(F)cc2)ccc1O (centres undefined) | 83% (inactive) |
| Cc1ccc(-c2nc3ccc(Cl)cn3c2Nc2ccc3c(c2)OCCO3)o1 | 88% (inactive) |
| COC(=O)c1ccc(NS(=O)(=O)c2ccc3[nH]c4c(c3c2)CCCCC4)cc1 | 119% (inactive) |
| Cc1ccccc1C(=O)Nc1cccc(-c2cn3cccnc3n2)c1 | 105% (inactive) |
| CCOc1ccccc1NC(=O)Cc1coc2c(C)c(C)ccc12 | 114% (inactive) |
| Cc1nnc(NC(=O)CSc2nccn2Cc2ccc(Cl)cc2)s1 | 118% (inactive) |
| CC(C(=O)Nc1ccc(OC(F)(F)F)cc1)N1Cc2ccccc2C1=O (centres undefined) | -3% (active) |
| CCS(=O)(=O)NCC(c1ccco1)N1CCN(c2ccccc2)CC1 (centres undefined) | 89% (inactive) |
| C=CCN(CC=C)C(=O)C1CCN(Cc2cc(Br)c(O)c(OC)c2)CC1 | 98% (inactive) |
| Oc1c(C(c2ccccc2Cl)N2CCOCC2)sc2nc(-c3ccco3)nn12 (centres undefined) | -2% (active) |

| SMILES | survival |
| --- | --- |
| CCc1ccc(NC(=O)CC2C(=O)N(c3cccc(C)c3)C(=O)N2CCC(C)C)cc1 (centres undefined) | 72% (inactive) |
| Fc1ccc(Nc2c(-c3ccco3)nc3ccccn23)cc1 | 69% (inactive) |
| Cc1cc(=O)c2c(o1)CC(C)(C)CC2=O | 110% (inactive) |
| O=C(CSC1=Nc2ccccc2C2=NC(CC(=O)NC3CCCCC3)C(=O)N12)Nc1ccc(F)cc1 (centres undefined) | 71% (inactive) |
| Cc1c(Cl)cccc1NC(=O)CSc1nc(=O)n(Cc2ccco2)c2c1CCC2 | 120% (inactive) |
| Cc1cn2c(=O)cc(COC(=O)c3ccc(NC(=O)c4ccc(F)cc4)cc3)nc2s1 | 70% (inactive) |
| CCOc1ccccc1NC(=O)c1c(NC(=O)c2ccccc2C)sc2c1CCC(C)C2 (centres undefined) | 75% (inactive) |
| CCc1cccc(NCc2ccccc2-c2nnc(-c3ccccc3Cl)o2)c1 | 81% (inactive) |
| COc1ccccc1NC(=O)C1CCN(C(=O)c2ccccc2)CC1 | 94% (inactive) |
| COc1ccc(C)cc1NC(=O)N(Cc1ccc(C)o1)C1CCN(C(C)=O)CC1 | 0% (active) |
| O=C(CCn1cnc2ccccc2c1=O)NCc1ccccc1Cl | 98% (inactive) |
| CCN(c1ccccc1)S(=O)(=O)c1ccc(NC(=O)c2nc(SC(C)C)ncc2Cl)cc1 | 81% (inactive) |
| CCOC(=O)c1nc(Nc2cccc(C)c2)c2ccccc2n1 | 83% (inactive) |
| COCCCNC(=O)CN1C(=O)COc2ccc(S(=O)(=O)N3CCCCCC3)cc21 | 77% (inactive) |
| Cc1noc2nc(C(=O)O)nc(N3CCCCC3)c12 | 73% (inactive) |
| Cc1ccc(-c2nc(S(=O)(=O)c3ccc(F)cc3)c(N3CCN(c4ccccc4)CC3)o2)cc1 | 89% (inactive) |
| Cc1ccc(CNC(=O)CN2C(=O)C3CCCCN3c3ccc(C(=O)N4CCCC4)cc32)cc1 (centres undefined) | 81% (inactive) |
| COc1cccc(C(=O)c2sc(Nc3ccc(C)cc3C)c(S(=O)(=O)c3ccccc3)c2N)c1 | 94% (inactive) |
| CCOC(=O)c1cccc(NC(=O)CSc2ncc3c(n2)-c2ccc(Cl)cc2N(Cc2ccccc2)S3(=O)=O)c1 | 87% (inactive) |
| COc1ccc(N2CC(NC(=O)CCCc3ccccc3)CC2=O)cc1 (centres undefined) | 0% (active) |

| SMILES | survival |
| --- | --- |
| Cc1ccc(-c2nc(S(=O)(=O)c3ccc(C)cc3)c(N3CCCCC3)o2)cc1 | 0% (active) |
| CCOC(=O)c1ccc(Nc2cc(-c3ccccc3)nc(C)n2)cc1 | 83% (inactive) |
| CC1CCc2c(sc3ncnc(NCCOCCO)c23)C1 (centres undefined) | 106% (inactive) |
| Nc1nn(-c2ccccc2)nc1C(=O)OCc1ccccc1Br | -2% (active) |
| O=C(Nc1ccc(Br)c2cccnc12)c1cccc2ccccc12 | 35% (inactive) |
| CCOC(=O)c1c(C)[nH]c(C)c1S(=O)(=O)N(C)CC(=O)Nc1cccc(C(F)(F)F)c1 | 69% (inactive) |
| CCCCCSc1nnc(-c2ccc(Br)cc2)o1 | -1% (active) |
| Cc1ccccc1CN1c2ccccc2-c2nc(SCC(=O)NCCc3ccccc3)ncc2S1(=O)=O | 53% (inactive) |
| CCN1/C(=C\C=C2C(=O)OC(C)(C)OC2=O)Sc2ccccc21 | 94% (inactive) |
| O=C(COCc1cc(-c2cccs2)on1)N1CCN(c2cccc(Cl)c2)CC1 | 10% (active) |
| O=C(c1cc(-c2cccc(Cl)c2)on1)N1CCCCC1 | 66% (inactive) |
| Cc1ccc(C)c(CN2C(=O)C(O)(c3c[nH]c4ccccc34)c3ccccc32)c1 (centres undefined) | 116% (inactive) |
| Cc1ccc(-c2nn(-c3ccc(F)cc3F)c3c2cnc2ccc(F)cc23)cc1 | 65% (inactive) |
| COc1cccc(NC(=O)CSc2nc3c([nH]c4ccccc43)c(=O)n2-c2ccccc2)c1 | 67% (inactive) |
| FC(F)(F)c1ccc(-c2noc(-c3ccccc3Br)n2)cc1 | 89% (inactive) |
| CC1(C)CC(=O)c2cc(-c3nc(-c4ccc(Cl)cc4)cs3)c(=O)n(-c3ccc(Cl)cc3)c2C1 | 67% (inactive) |
| CC(C)c1ccc(NC(=O)C2CCCN(S(=O)(=O)c3cccc4nsnc34)C2)cc1 (centres undefined) | 70% (inactive) |
| Cc1ccc(Cl)cc1NC(=O)CSc1nc(C)c(C)c(C)c1C#N | 86% (inactive) |
| Cc1cc(C)c(NC(=O)Cn2nnc(-c3nc(-c4ccncc4)no3)c2N)c(C)c1 | 71% (inactive) |
